The list is not random: actives were taken first. Their share in the collection is about 4.1%.
PglD DTNB – blocks C. jejuni PglD acetyltransferase activity | purified PglD enzyme, DTNB colorimetric CoA detection | inhibition, % at 12.5 µM | 0.098% of 360,000 active | AID 602405; in the data active means inhibition above about 16%, passing the limit was not always enough; inconclusive means no clear call, values can overlap the other calls
CFTR F508del cor – correctors of CFTR F508del function in bronchial epithelial cells. activity (quench increase), % at 7.58 µM. CFBE cells, YFP halide quenching; stimulated with forskolin plus potentiator P3; % fluorescence drop versus neutral controls. 0.36% of 350,000 active;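 active means mean added fluorescence quench of at least 8% versus neutral control, with both replicates also reaching 8%; inconclusive means only one of the mean or replicate conditions met; inactive means mean below 8% and not both replicates reaching 8%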;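 further: cells transiently co-express mutant CFTR-F508del with the halide-sensitive YFP; corrector assay measuring rescue of mutant channel to the surface after 24 h compound exposure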
ALR inh – blocks human ALR sulfhydryl oxidase activity; purified ALR, DTT oxidation, H2O2 HRP-luminol luminescence; 3.8% of 290,000 active; P55789; inhibition, % (no concentration beside the values);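 active means mean replicate inhibition above about 79%, with every replicate also reaching it, limit read from the data; inconclusive means only one of the two criteria met; inactive means mean below limit and not every replicate reaching it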
NSD2 HMT inh – inhibitors of human histone methyltransferase NSD2 | O96028 | 0.54% of 310,000 active | inhibition, % at 12.5 µM | NSD2 peptide methylation, AlphaScreen, 120 min; in the data active means inhibition above about 50%
Env fusion inh – inhibitors of HIV Env-mediated cell fusion. 1.1% of 360,000 active. inhibition, % at 12.3 µM. HeLa-JRFL Env/CEM21 cell fusion, luciferase. AID 651610;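 active means mean replicate inhibition score of at least 50 and every replicate individually at or above 50; inconclusive means only one of the two criteria met; inactive means mean below 50 and not all replicates reaching 50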
Casp6 inh – inhibitors of human caspase-6. 0.53% of 350,000 active. purified caspase-6, Z-VEID-R110 cleavage fluorescence. inhibition, % at 12.5 µM;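 active means mean inhibition across replicates at least about 35%, with every replicate also reaching that limit, limit read from the data; inconclusive means only one of the two criteria met; inactive means neither criterion met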
Of the large screens only hits and unclear results are named; the others gave an inactive call; [ ] = dose if it differs, or a comment.

C[C@@H]1CCCCO[C@@H](CN(C)S(=O)(=O)c2ccccc2)[C@H](C)CN([C@H](C)CO)C(=O)c2cc(NS(=O)(=O)c3cccs3)ccc2O1	none (no result: ALR inh, NSD2 HMT inh)
C[C@H](CO)N1C[C@H](C)[C@@H](CN(C)C(=O)Nc2ccc(F)cc2)Oc2ncc(-c3cccnc3)cc2C1=O	none (no result: ALR inh, NSD2 HMT inh)
CCC(C)(C)NC(=O)C(NS(=O)(=O)c1cccs1)c1ccccc1 (configuration not stated)	Env fusion inh 71 (no result: CFTR F508del cor, ALR inh)
CN(Cc1cccs1)c1ncnc2sccc12	Env fusion inh 70.1 (no result: PglD DTNB, CFTR F508del cor, Casp6 inh)
O=C(/C=C/c1ccc(Cl)cc1Cl)Nc1ccc(-c2nnc3n2CCCCC3)cc1	none (no result: PglD DTNB, CFTR F508del cor, ALR inh, Env fusion inh, Casp6 inh)
COc1cccc(-c2ccc([C@H]3[C@@H](CO)N4C(=O)CN(C(=O)CN5CCOCC5)C[C@@H]34)cc2)c1	none (no result: PglD DTNB, ALR inh, NSD2 HMT inh, Env fusion inh)
COc1ccc([C@H]2CC(=O)C=C(c3cccc(C(C)C)c3)C2)cc1OC	Env fusion inh 63 (no result: NSD2 HMT inh)
O=C(/C=C/c1ccccc1F)c1cccc([N+](=O)[O-])c1	none (no result: PglD DTNB, CFTR F508del cor, Casp6 inh)
O=c1c(-c2ccco2)[n+]([O-])c2ccccc2n1OCc1c(F)cccc1F	none
O=C(NCc1ccc2c(c1)OCO2)c1cc2c(s1)CSC2	ALR inh 97.0, Env fusion inh 60.8 (no result: NSD2 HMT inh)
Cc1ccc(-c2ccc3c(c2)O[C@@H](CN(C)Cc2cccnc2)[C@H](C)CN([C@H](C)CO)S3(=O)=O)cc1	Env fusion inh 75[16.7 µM] (no result: ALR inh, NSD2 HMT inh)
O=C(OC(C(=O)NCc1cccs1)c1ccccn1)c1cccs1 (configuration not stated)	none (no result: CFTR F508del cor, Casp6 inh)
COc1ccc([N+](=O)[O-])cc1NC(=O)COC(=O)c1ccccc1C(=O)c1ccccc1	none (no result: CFTR F508del cor, Env fusion inh, Casp6 inh)
Cc1nn(Cc2ccc(Cl)cc2)c(=O)n1N(C)c1ncc(C(F)(F)F)cc1Cl	none (no result: CFTR F508del cor, Env fusion inh, Casp6 inh)
C[C@@H]1CCCCO[C@@H](CN(C)C(=O)Nc2ccc3c(c2)OCO3)[C@@H](C)CN([C@@H](C)CO)C(=O)c2cc(NC(=O)C3CCCCC3)ccc2O1	none (no result: ALR inh, NSD2 HMT inh)
CN1CCN(C(=O)C[C@H]2CC[C@@H]3[C@H](COC[C@@H](O)CN3C(=O)Nc3ccc(Cl)cc3)O2)CC1	none (no result: ALR inh, NSD2 HMT inh, Env fusion inh)
CCN1[C@H](C(=O)OC)[C@@H](CO)[C@@H]2Cn3c(ccc(-c4cccc(OC)c4)c3=O)[C@@H]21	none (no result: ALR inh, NSD2 HMT inh, Env fusion inh, Casp6 inh)
O=C(CCOc1ccccc1)N1CCN(S(=O)(=O)c2ccccc2F)CC1	Casp6 inh 48 (no result: ALR inh, Env fusion inh)
O=C(/C=C/c1ccc(O)cc1)c1ccccc1	ALR inh 99 (no result: PglD DTNB)
CC(=O)C1=C(O)C(=O)N(c2ccc(C(=O)O)cc2)C1c1ccccc1 (configuration not stated)	none (no result: PglD DTNB, CFTR F508del cor, Casp6 inh)
O=C(Cn1nnc(-c2ccccc2)n1)OCc1csc(-c2ccccc2)n1	ALR inh 99 (no result: CFTR F508del cor, Env fusion inh, Casp6 inh)
CNC[C@@H]1Oc2c(NC(=O)Nc3ccc4c(c3)OCO4)cccc2C(=O)N([C@H](C)CO)C[C@H]1C	none (no result: ALR inh, NSD2 HMT inh)
Nc1nc(SCc2ccccc2Cl)nc2nc3c(cc12)CCCC3	none (no result: CFTR F508del cor, Casp6 inh)
CC(C)NC(=O)N(C)C[C@@H]1Oc2c(NC(=O)c3nc4ccccc4s3)cccc2C(=O)N([C@@H](C)CO)C[C@@H]1C	none (no result: ALR inh, NSD2 HMT inh)
CCN(CC)CCn1c2c(c(SCC(=O)Nc3nccs3)nc1=O)CCCC2	ALR inh 98 (no result: PglD DTNB)
CC(C)CC(=O)N1CC=CC[C@@H](c2ccc(Cl)cc2)N(Cc2ccc(Cl)cc2)C(=O)[C@@H]1Cc1ccccc1	Env fusion inh 76 (no result: ALR inh, NSD2 HMT inh)
C/C=C/c1cccc(-c2nc(C(=O)NCCC)cc3c2[C@H](CCO)N([S@@](=O)C(C)(C)C)C3)c1	none (no result: PglD DTNB, ALR inh, NSD2 HMT inh, Env fusion inh)
CN(CC(=O)N1CCc2[nH]c3ccc(F)cc3c2C1)CC1OCCO1	none (no result: PglD DTNB, CFTR F508del cor, Casp6 inh)
CC1CCCCN1CCCNC(=O)C1CCN(c2nnc(-n3cccc3)s2)CC1 (configuration not stated)	none
COc1cccc(CC(=O)Nc2ccccc2N2CCCC2)c1	ALR inh 98
Cc1csc(NC(=O)CSc2nccn2C)n1	ALR inh 96
Cn1c(-c2ccccc2)c(C(=O)CCl)c2ccccc21	Env fusion inh 64 (no result: PglD DTNB, ALR inh)
C[C@@H]1CCCCO[C@@H](CN(C)S(C)(=O)=O)[C@H](C)CN([C@H](C)CO)C(=O)c2cc(NC(=O)Nc3ccc4c(c3)OCO4)ccc2O1	none (no result: ALR inh, NSD2 HMT inh)
O=C(Nc1nc2ccc(F)cc2s1)C1CCCO1 (configuration not stated)	ALR inh 99 (no result: CFTR F508del cor, Casp6 inh)
CC1CCCC(C)N1c1nnc(N)s1 (configuration not stated)	ALR inh 95 (no result: NSD2 HMT inh)
COc1cccc(C(=O)Nc2sc3c(c2C#N)CCN(C(C)=O)C3)c1	CFTR F508del cor 13.6 (no result: PglD DTNB)
O=C1[C@H]2[C@@H](c3ccc(F)cc3)N3C(=O)N(c4cccc(Br)c4)C(=O)[C@@]3(Cc3ccc(Cl)cc3)[C@H]2C(=O)N1C1CCCCC1	Env fusion inh 59 (no result: NSD2 HMT inh)
COC(=O)C[C@H]1CC[C@H]2[C@H](COc3ccc(NC(=O)c4cc(C)on4)cc3C(=O)N2C)O1	none (no result: ALR inh, NSD2 HMT inh, Env fusion inh)
Cc1cccc(-c2n[nH]c(=S)n2/N=C/C=C/c2ccco2)c1	ALR inh 97
CCCC(=O)N(Cc1cc(=O)[nH]c2ccccc12)c1ccc(C)cc1C	none
Cc1ccc(CNC(=O)CSc2nc3ccsc3c(=O)n2Cc2ccccn2)cc1	Env fusion inh inconclusive

From PubChem BioAssay
